{"source": "a collection of fitness landscapes (doi:10.1016/j.celrep.2020.107928)", "parents": {"B1": {"name": "Caulobacter ParB omega fusion; a variant is named by its letters at X, in order, B8GW30 (parent)", "chain": "MESVVVGEPGMSEGRRGLGRGLSALLGEVDAAPAQAPGEQLGGSREAPIEILQRNPDQPRRTFREEDLEDLSNSIREKGVLQPILVRPSPDTAGEYQIVAGERAWRAAQRAGLKTVPIMVRELDDLAVLEIGIIENVQRADLNVLEEALSYKVLMEKFERTQENIAQTIGKSXSHVANXMRLLXLPDEVQSYLVSGELTAXHARAIAAAADPVALAKQIIEGGLSVRETEALARKAPNLSAGKSKGGRPPRVKDTDTQALESDLSSVLGLDVSIDHRGSTGTLTITYATLEQLDDLCNRLTRGI"}}, "note": "In all, about 81,000 sequences were measured (“one-hybrid fitness for binding NBS DNA”: median about -0.1, highest 2% from about 0.36 on). The list comes from a sample in which the highest values are over-represented; it also holds similar and randomly drawn sequences.", "data": [{"variants_of": "B1", "assay": "one-hybrid fitness for binding NBS DNA (the Noc-binding site; scaled: cognate 1, non-cognate 0); higher = stronger binding", "details": "with NBS DNA site", "procedure,_shortened": "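Fitness here means the log change in variant-to-wild-type read ratio between plasmids sequenced before and after selection. That scale was set so cognate equals 1 and non-cognate equals 0. The selection was a bacterial one-hybrid screen of Caulobacter ParB libraries, four specificity codons randomised, in E. coli USO carrying a HIS3 reporter with the site 19 bp from the promoter, grown 48 hours at 37°C on M9-minus-histidine with 0.1 mM IPTG and 5 mM 3-AT.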", "values": [{"variant": "DSDF", "one-hybrid fitness for binding NBS DNA": "≤ 0.2"}, {"variant": "RWRC", "one-hybrid fitness for binding NBS DNA": "≤ 0.2"}, {"variant": "PLVT", "one-hybrid fitness for binding NBS DNA": "≤ 0.2"}, {"variant": "DMHW", "one-hybrid fitness for binding NBS DNA": "≤ 0.2"}, {"variant": "TRSF", "one-hybrid fitness for binding NBS DNA": "≤ 0.2"}, {"variant": "IKKC", "one-hybrid fitness for binding NBS DNA": "≤ 0.2"}, {"variant": "QILR", "one-hybrid fitness for binding NBS DNA": 0.335}, {"variant": "QCLR", "one-hybrid fitness for binding NBS DNA": 0.562}, {"variant": "QTLN", "one-hybrid fitness for binding NBS DNA": "≤ 0.2"}, {"variant": "QHLH", "one-hybrid fitness for binding NBS DNA": "≤ 0.2"}, {"variant": "QHLR", "one-hybrid fitness for binding NBS DNA": 0.445}, {"variant": "QHLP", "one-hybrid fitness for binding NBS DNA": "≤ 0.2"}, {"variant": "QTLR", "one-hybrid fitness for binding NBS DNA": 0.639}, {"variant": "QTLH", "one-hybrid fitness for binding NBS DNA": 0.223}, {"variant": "QPLR", "one-hybrid fitness for binding NBS DNA": "≤ 0.2"}, {"variant": "WSWT", "one-hybrid fitness for binding NBS DNA": "≤ 0.2"}, {"variant": "AVHS", "one-hybrid fitness for binding NBS DNA": "≤ 0.2"}, {"variant": "GHKE", "one-hybrid fitness for binding NBS DNA": "≤ 0.2"}, {"variant": "MTRR", "one-hybrid fitness for binding NBS DNA": 0.273}, {"variant": "QQAP", "one-hybrid fitness for binding NBS DNA": "≤ 0.2"}, {"variant": "QQHF", "one-hybrid fitness for binding NBS DNA": "≤ 0.2"}, {"variant": "QQYP", "one-hybrid fitness for binding NBS DNA": "≤ 0.2"}, {"variant": "QQYR", "one-hybrid fitness for binding NBS DNA": 0.578}, {"variant": "QQRE", "one-hybrid fitness for binding NBS DNA": 0.332}, {"variant": "DQYR", "one-hybrid fitness for binding NBS DNA": "≤ 0.2"}, {"variant": "QQAN", "one-hybrid fitness for binding NBS DNA": "≤ 0.2"}, {"variant": "DQRR", "one-hybrid fitness for binding NBS DNA": "≤ 0.2"}, {"variant": "QQRR", "one-hybrid fitness for binding NBS DNA": 1.09}, {"variant": "QQHG", "one-hybrid fitness for binding NBS DNA": "≤ 0.2"}, {"variant": "QQAR", "one-hybrid fitness for binding NBS DNA": 0.654}, {"variant": "QQHR", "one-hybrid fitness for binding NBS DNA": 0.683}, {"variant": "KIQL", "one-hybrid fitness for binding NBS DNA": "≤ 0.2"}, {"variant": "YWII", "one-hybrid fitness for binding NBS DNA": "≤ 0.2"}, {"variant": "AFHM", "one-hybrid fitness for binding NBS DNA": "≤ 0.2"}, {"variant": "TVSR", "one-hybrid fitness for binding NBS DNA": "≤ 0.2"}, {"variant": "PDRQ", "one-hybrid fitness for binding NBS DNA": "≤ 0.2"}, {"variant": "TNMG", "one-hybrid fitness for binding NBS DNA": "≤ 0.2"}, {"variant": "QQGC", "one-hybrid fitness for binding NBS DNA": "≤ 0.2"}, {"variant": "NQFR", "one-hybrid fitness for binding NBS DNA": "≤ 0.2"}, {"variant": "QQFR", "one-hybrid fitness for binding NBS DNA": 0.491}, {"variant": "QQLG", "one-hybrid fitness for binding NBS DNA": "≤ 0.2"}, {"variant": "QQGK", "one-hybrid fitness for binding NBS DNA": "≤ 0.2"}, {"variant": "QQCD", "one-hybrid fitness for binding NBS DNA": "≤ 0.2"}, {"variant": "QQLM", "one-hybrid fitness for binding NBS DNA": "≤ 0.2"}, {"variant": "QQLR", "one-hybrid fitness for binding NBS DNA": 0.567}, {"variant": "QQGR", "one-hybrid fitness for binding NBS DNA": 0.672}, {"variant": "QQCK", "one-hybrid fitness for binding NBS DNA": "≤ 0.2"}, {"variant": "QQCR", "one-hybrid fitness for binding NBS DNA": 0.63}, {"variant": "TPFT", "one-hybrid fitness for binding NBS DNA": "≤ 0.2"}, {"variant": "ATSG", "one-hybrid fitness for binding NBS DNA": "≤ 0.2"}, {"variant": "VDTI", "one-hybrid fitness for binding NBS DNA": "≤ 0.2"}, {"variant": "HTCG", "one-hybrid fitness for binding NBS DNA": "≤ 0.2"}, {"variant": "PHKP", "one-hybrid fitness for binding NBS DNA": "≤ 0.2"}, {"variant": "NAEM", "one-hybrid fitness for binding NBS DNA": "≤ 0.2"}, {"variant": "IYRA", "one-hybrid fitness for binding NBS DNA": "≤ 0.2"}, {"variant": "LQHD", "one-hybrid fitness for binding NBS DNA": "≤ 0.2"}, {"variant": "WGPQ", "one-hybrid fitness for binding NBS DNA": "≤ 0.2"}, {"variant": "LPFS", "one-hybrid fitness for binding NBS DNA": "≤ 0.2"}, {"variant": "QQSC", "one-hybrid fitness for binding NBS DNA": "≤ 0.2"}, {"variant": "QQWY", "one-hybrid fitness for binding NBS DNA": "≤ 0.2"}, {"variant": "QQEY", "one-hybrid fitness for binding NBS DNA": "≤ 0.2"}, {"variant": "QQQP", "one-hybrid fitness for binding NBS DNA": "≤ 0.2"}, {"variant": "QQQR", "one-hybrid fitness for binding NBS DNA": 0.586}, {"variant": "QQER", "one-hybrid fitness for binding NBS DNA": 0.426}, {"variant": "QQSR", "one-hybrid fitness for binding NBS DNA": 0.635}, {"variant": "QQEG", "one-hybrid fitness for binding NBS DNA": "≤ 0.2"}, {"variant": "QQQD", "one-hybrid fitness for binding NBS DNA": "≤ 0.2"}, {"variant": "QQWM", "one-hybrid fitness for binding NBS DNA": "≤ 0.2"}, {"variant": "QQWR", "one-hybrid fitness for binding NBS DNA": 0.514}, {"variant": "QQSG", "one-hybrid fitness for binding NBS DNA": "≤ 0.2"}, {"variant": "YILL", "one-hybrid fitness for binding NBS DNA": "≤ 0.2"}, {"variant": "KDKK", "one-hybrid fitness for binding NBS DNA": "≤ 0.2"}, {"variant": "ANDS", "one-hybrid fitness for binding NBS DNA": "≤ 0.2"}, {"variant": "PLNC", "one-hybrid fitness for binding NBS DNA": "≤ 0.2"}, {"variant": "EYLC", "one-hybrid fitness for binding NBS DNA": "≤ 0.2"}, {"variant": "RVEC", "one-hybrid fitness for binding NBS DNA": "≤ 0.2"}, {"variant": "GVRI", "one-hybrid fitness for binding NBS DNA": "≤ 0.2"}, {"variant": "ESSI", "one-hybrid fitness for binding NBS DNA": "≤ 0.2"}, {"variant": "DESV", "one-hybrid fitness for binding NBS DNA": "≤ 0.2"}, {"variant": "QRGF", "one-hybrid fitness for binding NBS DNA": 0.33}, {"variant": "QPGN", "one-hybrid fitness for binding NBS DNA": "≤ 0.2"}, {"variant": "QPGS", "one-hybrid fitness for binding NBS DNA": "≤ 0.2"}, {"variant": "QCGS", "one-hybrid fitness for binding NBS DNA": 0.487}, {"variant": "QRGH", "one-hybrid fitness for binding NBS DNA": 0.616}, {"variant": "QCGN", "one-hybrid fitness for binding NBS DNA": "≤ 0.2"}, {"variant": "QCGH", "one-hybrid fitness for binding NBS DNA": 0.282}, {"variant": "QSGS", "one-hybrid fitness for binding NBS DNA": 0.358}, {"variant": "QMGN", "one-hybrid fitness for binding NBS DNA": "≤ 0.2"}, {"variant": "QMGS", "one-hybrid fitness for binding NBS DNA": 0.42}, {"variant": "QRGN", "one-hybrid fitness for binding NBS DNA": 0.418}, {"variant": "QMGP", "one-hybrid fitness for binding NBS DNA": "≤ 0.2"}, {"variant": "NPLC", "one-hybrid fitness for binding NBS DNA": "≤ 0.2"}, {"variant": "QMPM", "one-hybrid fitness for binding NBS DNA": "≤ 0.2"}, {"variant": "ANEK", "one-hybrid fitness for binding NBS DNA": "≤ 0.2"}, {"variant": "DSVS", "one-hybrid fitness for binding NBS DNA": "≤ 0.2"}, {"variant": "KKWY", "one-hybrid fitness for binding NBS DNA": "≤ 0.2"}, {"variant": "CPMG", "one-hybrid fitness for binding NBS DNA": "≤ 0.2"}]}]}
